Screening results deposited in PubChem BioAssay by National Center for Advancing Translational Sciences (NCATS).
Most compounds without a hit are left out; they make up all but 9% or so of the library.
IMPase cell inh: membrane-permeable compound that blocks inositol monophosphatase; P97697; CHO-M1 cells, IP1 accumulation, HTRF TR-FRET ratio; inhibition (IP1 accumulation), % at 46.1 µM; 120,000 tested, under 10 active; AID 901; active = well fitted curve in the direction sought with a large enough effect in the signal ratio, not every such curve was filed as active; inconclusive = small, poorly fitted or top-dose-only effect, or a change in a side signal; inactive = no such curve, though single readings can be large or run the other way; the % refers to the signal ratio;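 note: cells stimulated with carbachol in lithium chloride buffer; plate controls were DMSO basal wells for no effect and reference inhibitor wells for full effect; higher means more IMPase inhibition seen as more IP1 and lower FRET ratio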
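CHO-M1 cells (CHO stably expressing M1 receptor), compound up to 46 uM final, stimulated with carbachol (50 uM as added) in buffer with 50mM LiCl, pH 7.4, 30 min at 37C. Cytosolic IP1 read by TR-FRET; AC50 from Hill fits.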
HPGD block: blocks human HPGD enzyme activity | purified HPGD, NADH fluorescence kinetic, PGE2 substrate | Potency, µM, for inactives: at the top dose activity change, negative = inhibition, actives largely listed as inhibitors | hit rate 4.3% among 150,000 | P15428; note: potency is the fitted concentration of half-maximal effect
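20 nM HPGD preincubated 15 min at room temperature with compound in 50 mM Tris-HCl pH 8, 0.01% Tween 20. Started with 1 mM NAD+ and 30 uM prostaglandin E2; NADH fluorescence (360/450 nm) read 5 times over 30-s intervals, last minus first.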
ALDH1A1 inh: blocks purified human ALDH1A1 activity; P00352; Purified ALDH1A1, NADH fluorescence, propionaldehyde substrate; Potency, µM (highest dose often 75.3 µM), for inactives: top-dose activity, negative = inhibition, hits mostly inhibitors; hit rate 7.3% among 220,000; AID 1030;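 note: potency is the fitted concentration of half-maximal effect; plate controls were no enzyme wells and a reference inhibitor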
Target sequence (P00352 whole entry, looked up): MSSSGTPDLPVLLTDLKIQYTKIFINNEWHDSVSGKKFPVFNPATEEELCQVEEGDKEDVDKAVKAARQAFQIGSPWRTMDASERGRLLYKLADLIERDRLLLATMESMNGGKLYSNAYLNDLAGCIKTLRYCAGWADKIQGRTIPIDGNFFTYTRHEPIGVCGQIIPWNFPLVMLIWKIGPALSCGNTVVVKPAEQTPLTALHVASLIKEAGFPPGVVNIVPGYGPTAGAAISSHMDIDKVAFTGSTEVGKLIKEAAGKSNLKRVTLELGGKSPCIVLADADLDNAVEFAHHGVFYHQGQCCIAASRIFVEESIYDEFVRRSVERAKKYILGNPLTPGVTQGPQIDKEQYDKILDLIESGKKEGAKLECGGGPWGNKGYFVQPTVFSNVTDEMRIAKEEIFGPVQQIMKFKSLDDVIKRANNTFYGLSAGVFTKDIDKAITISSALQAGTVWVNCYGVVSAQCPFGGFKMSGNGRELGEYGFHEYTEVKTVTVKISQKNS
* = called active by the depositor; ? = inconclusive; nt = no result shown; ! = not active in a repeat; [ ] = remark or other dose. Unless noted, calls come from the whole dose curve; as a rule, active = well fitted inhibition curve with a large enough effect (not every such curve was filed as active); inconclusive = small, poorly fitted or top-dose-only effect, or another doubt; inactive = no such curve, though single readings can be large or run the other way. Unless noted, % is set by controls: 0 for no effect and ±100 for the full control effect.

SMILES	IMPase cell inh	HPGD block	ALDH1A1 inh
CC(C)=CCCC(C)C1CC[C@@]2(C)C3=C(CC[C@@]12C)C1(C)CCC(O)C(C)(C)C1CC3 (stereo not given in full)	nt	-9%	28µM*
CCCCC/C=C\C/C=C\C/C=C\C/C=C\CCCC(=O)O	1	16µM*!	7.9µM*!
Cc1ccc(C(c2nnnn2Cc2ccccc2)N2CC=C(c3ccc(F)cc3)CC2)cc1 (stereo not given)	10	-15%	7.9µM*
CN1CCCC2(CCN(C(=O)c3csnn3)CC2)C1	nt	-6%	?
Cc1ccc(C(=O)c2ccc(CC(=O)O)n2C)cc1	2[20.6 µM]	16µM*!	2%
CCCCC/C=C\C/C=C\C/C=C\C/C=C\CCCC(=O)NCc1ccc(O)c(OC)c1	nt	32µM*	25µM*
O=C(CN1CCCCC1)NCC(=O)Nc1ccc(Br)cc1C(=O)c1ccccc1	-1	28µM*	10%
O=C(Nc1ccc([As](=O)(O)O)cc1)Nc1cccc(Cl)c1Cl	nt	-8%	3%[13.5 µM]
C=CCN1C(=O)NC(=O)/C(=C/c2cnc(SC)nc2)C1=O	4	-4%	1%
C=C(C)C(=O)CP(=O)(OCC)OCC	nt	-7%	-6%
CC(C)c1ccc(C(O)(C(=O)O)c2ccc(C(C)C)cc2)cc1	nt	-1%	6%[13.5 µM]
CCS(=O)(=O)N1CCN(C2CCC(C)CC2)CC1 (stereo not given)	7	-9%	?
ClCBr	nt	-8%	-1%
CC(C)n1c(=O)c(C=Nc2ccc(F)cc2)c(O)n(Cc2ccco2)c1=O	nt	-30%	11µM*
CCN(CC)C(=O)c1c(C)[nH]c(=S)c(C#N)c1-c1ccco1	nt	nt	7.1µM*
Cc1ccccc1-c1cncnc1NCCc1cnc[nH]1	nt	-3%	0%
COc1ccccc1CCNCc1cc2c(cc1[N+](=O)[O-])OCO2	9	-4%	?
COC(=O)C1=Nc2ccccc2/C1=C\c1c(O)n(-c2ccc(OC)cc2)c(=O)[nH]c1=O	13	-11%	22µM*
COc1ccc2c3c1O[C@H]1[C@@H](O)C=C[C@H]4C(C2)NCCC341 (stereo not given in full)	nt	nt	-6%
CC(=O)NNc1ccccc1	nt	-2%	-5%
O=P(c1ccccc1)(c1ccccc1)N1CC2(CC2)CC(O)(c2ccccc2)C1 (stereo not given)	nt	-11%	-9%
c1ccc2c(c1)CCNC2	nt	-6%	4%
C=CCOC(C)=O	nt	-8%	-1%
CN(C(=O)Cc1ccccc1)[C@H](CN1CCCC1)c1ccccc1	6	-7%	0%
COC(=O)C(N)CCCN=C(N)N[N+](=O)[O-] (stereo not given)	nt	-5%	-2%
SMILES	IMPase cell inh	HPGD block	ALDH1A1 inh
C=CCOc1ccc(CC2C(=O)N(C)C(=O)N(C)C2=O)cc1	-6	-2%	?
COc1ccc(OCC(=O)N2CCN(Cc3ccc(SC)cc3)CC2)cc1	1	nt	2%
CCOc1ccc(CN(CCc2ccc3c(c2)OCO3)Cc2cc(OC)ccc2O)cc1	4	nt	nt
COc1ccc(N2C(=O)/C(=C/C=C/c3ccccc3[N+](=O)[O-])C(=O)NC2=S)cc1	nt	nt	8.9µM*
CCOP(=O)(OCC)Oc1cc(C)c(N(C)C)c(C)c1	nt	nt	-2%
O=c1[nH]c(=O)n(-c2ccccc2)c(O)c1N=Nc1ccc(Br)cc1	nt	nt	-2%
COc1ccc([N+](=O)[O-])cc1N=Cc1c(O)n(CCc2ccccc2)c(=O)n(C(C)C)c1=O	nt	-5%	-4%
CNCC/C=C/c1cccnc1	nt	nt	1%
CCN(CC)C(=O)N[C@@H]1C[C@H]2c3cccc4[nH]cc(c34)C[C@@H]2N(C)C1	-5[20.6 µM]	-6%	13%[20.9 µM]
CC1=NN(c2ccccc2)C(=O)[C@@H]1N=Nc1ccc([As](=O)(O)O)c(O)c1	nt	-6%	3.5µM*
CCCN(CCC)[C@@H]1CCc2c(F)ccc(O)c2C1	nt	-16%	-9%
Clc1ccc(C(c2ccccc2Cl)C(Cl)(Cl)Cl)cc1 (stereo not given)	nt	-6%	22µM*
CC[C@H](C)[C@H](NC(=O)[C@H](CCCN=C(N)N)NC(=O)[C@H](CCCN=C(N)N)NC(=O)[C@H](CC(C)C)NC(=O)[C@H](Cc1ccccc1)NC(=O)CNC(=O)CNC(=O)[C@@H](N)Cc1ccc(O)cc1)C(=O)O	nt	nt	5%
COc1ccc(CN2C(=O)NC(=O)/C(=C\c3cc(OC)c(OC)c(OC)c3)C2=O)cc1	nt	nt	17%
